ROC1-CUL1 inh = blocks human RBX1-Cullin-1 di-ubiquitin formation; in vitro K48 di-Ub FRET, acceptor:donor ratio, 45 min; inhibition, % at 10 µM; hit rate 0.6% among 140,000; in the data active means inhibition above about 25%
* = called active by the depositor. This excerpt belongs to a sample that is enriched for hits.

SMILES | ROC1-CUL1 inh
COC(=O)c1c(C)sc(-c2c(-c3ccc4c(c3)OCCO4)[nH]c3[nH]c(=O)[nH]c(=O)c23)c1O | 8
CSc1c(C#N)c(N)nc2c(N=Nc3ccc(S(N)(=O)=O)cc3)c(N)nn12 | 84*
COC(=O)c1cccc(-c2ccc(/C=C3/C(=O)NN(c4ccc(Br)cc4)C3=O)o2)c1 | -4
CCCCCCCCCCOc1ccc(N=CC=Nc2ccc(OCCCCCCCCCC)cc2)cc1 | 2
Nc1ccnc2ncccc12 | 9
CC(C)C(=O)NC(=S)Nc1ccc(S(N)(=O)=O)cc1 | -5
CC1=C([N+](=O)[O-])CS(=O)(=O)/C1=C\c1ccco1 | 7
CCOCc1cn(CC(=O)c2ccc(Br)cc2)c(C)nc1=N | 4
CNC(=S)Nc1ccc(C)cc1 | 4
CCOC(=O)C1=C(C)N=c2s/c(=C/c3ccc(Cl)cc3)c(=O)n2C1c1ccc(OC)c2ccccc12 (centres undefined) | 6
CC1(C)COC2(NC1=O)c1ccccc1-c1ccccc12 | 10
CCCn1c2ccccc2c2cnn(CC(=O)N(CCCOC)Cc3ccco3)c(=O)c21 | 2
Cc1cnc(CN(C)C(=O)Cn2nnnc2CN2CCc3ccccc3C2)[nH]1 | -3
O=C1NN(c2ccccc2)C(=O)/C1=C/c1cccc(OCCCOc2ccc(Cl)cc2)c1 | 5
CN1C(=O)/C(=C/c2cc(Br)c(Sc3ccc(Cl)cc3)o2)C(=O)NC1=S | 48*
O=C1NN(c2ccc(F)cc2)C(=O)/C1=C/c1ccccc1O | 2
CC(C)(Oc1ccc(C2CCCCC2)cc1)C(=O)O | 66*
O=C(c1cc(-c2ccc(Br)cc2)nc2ccccc12)N1N=C(C(F)F)CC1(O)C(F)F (centres undefined) | -4
O=C1NN(c2cc(Cl)cc(Cl)c2)C(=O)/C1=C\c1ccc(F)cc1 | 85*
Nc1c(C(=O)Nc2nnc(SCc3ccccc3Cl)s2)sc2nc(-c3ccncc3)ccc12 | -1
Cc1ccc(CNC(=O)C2CCN(c3nc4ccccc4n(C)c3=O)CC2)cc1 | -1
CCCCCC(=O)N1c2ccccc2C(C)(c2ccccc2)CC1(C)C (centres undefined) | 7
O=C1N=c2ccccc2=C1c1sc(Nc2ccc(Br)cc2)nc1O | 4
COCCOc1cccc(NC(=O)C(C)(C)C)c1 | -5
CCCc1c(C(=O)NCc2ccccc2)nnn1-c1ccccc1 | 6
SMILES | ROC1-CUL1 inh
CC(Sc1nc(-c2ccccc2)cc(C(F)(F)F)n1)C(=O)NCc1cccnc1 (centres undefined) | -1
CCc1ccc(N2C(=O)/C(=C/c3cccn3C(C)(C)C)C(=O)NC2=S)cc1 | 1
CCOc1ccccc1CNc1ccc(N2CCOCC2)cc1 | 5
CC(C)(C)C(=O)CC1=NC2CCCCC2N=C1CC(=O)C(C)(C)C (centres undefined) | -2
Oc1ccc(NCc2ccc(Cl)cc2)cc1 | 94*
COc1cccc(/C=C2\C(=O)Nc3ccc(Br)cc32)c1 | 7
Cc1ccccc1NC(=O)c1c(C)nc(SCC(=O)c2ccc(O)c(O)c2)c(C#N)c1-c1cccnc1 | 28*
Brc1ccc(CNc2ccccc2-n2c(-c3ccc(Br)cc3)nc3ccccc32)cc1 | -9
O=C(O)c1cccc(N=C2C(=O)N(c3ccc(Cl)cc3Cl)C(=O)C2Cl)c1 (centres undefined) | -7
CC1=C(C#N)c2nc(N)c(C#N)c(C)c2/C1=C\c1cccc(F)c1 | -4
CC(C)Oc1ccccc1/C=C1\C(=O)NC(=S)N(c2cccc(F)c2)C1=O | -13
O=C1c2ccc(Cl)c3c(Cl)ccc(c23)C(=O)N1CCO | -7
O=S(=O)(c1ccccc1)N1C[C@H](O)[C@@H](N2CCN(c3nc4ccccc4o3)CC2)C1 | 5
CC(=O)NCCSc1cc2ccccc2[nH]1 | -4
CCN1CCC(NC(=O)c2cccc(Br)c2)CC1 | -6
CCOc1cc(/C=C2/C(=O)N(c3cccc(C(=O)O)c3)N=C2C)ccc1OCC(=O)Nc1ccccc1 | 36*
CC(=O)c1ccc(N=Nc2sc3ccccc3c2O)cc1 | -4
COc1ccccc1C(c1c(C)[nH]n(-c2ccccc2)c1=O)c1c(C)[nH]n(-c2ccccc2)c1=O | 27*
CN1C(=O)/C(=C/c2ccc(N3CCCC3)cc2)C(=O)NC1=S | 13
Cc1cccc(NC(=O)Cc2ccccc2C)c1 | 6
Cc1ccc(-c2cc(C(=O)NCc3ccccn3)c3ccccc3n2)o1 | 4
Nc1ncc(CN2CCC(N3CCC(C(=O)NCC4CCCO4)CC3)CC2)cn1 (centres undefined) | -3
O=C1C(=O)N(c2nccs2)C(c2ccc(Cl)cc2)C1C(=O)c1ccccc1 (centres undefined) | 64*
Cc1ccc(NC(=O)c2c(NC(=O)C(C)(C)C)sc3c2CCCC3)c(C)c1 | -5
Cc1ccccc1N=Cc1cc2c(cc1O)OC(=N)C(C#N)C2c1cccc(F)c1 (centres undefined) | 6
COc1ccc(-c2[nH]nc3c2C(c2ccc(Br)cc2)C(C#N)C(=N)O3)cc1 (centres undefined) | 14
COc1ccc(OC2CCN(C(C)=O)CC2)c(C(=O)NC(C)Cc2cccs2)c1 (centres undefined) | 9
CCc1ccc(N2C(=O)CC(N3CCN(c4ccccc4F)CC3)C2=O)cc1 (centres undefined) | -5
CCOc1ccc(/C=N\Nc2nc(C)c(C(C)=O)s2)cc1 | 9
C=CCc1cc(/C=C2\C(=O)NC(=O)N(c3ccc(Br)c(C)c3)C2=O)cc(OCC)c1O | 2
